Bioassay records deposited in PubChem by National Center for Advancing Translational Sciences (NCATS).
D3 antag = blocks the human D3 dopamine receptor | P35462 | D3R cells, DiscoveRx beta-arrestin luminescence, antagonist mode; stronger effect = lower value | max response, negative = inhibition, % | hit rate 2.5% among 360,000 | AID 652054; in the data active = max response below about -50%; inconclusive = no clear call, values can overlap the other calls; note: % is set by controls: 0 for no effect and ±100 for the full control effect
Target sequence (P35462 whole entry, looked up): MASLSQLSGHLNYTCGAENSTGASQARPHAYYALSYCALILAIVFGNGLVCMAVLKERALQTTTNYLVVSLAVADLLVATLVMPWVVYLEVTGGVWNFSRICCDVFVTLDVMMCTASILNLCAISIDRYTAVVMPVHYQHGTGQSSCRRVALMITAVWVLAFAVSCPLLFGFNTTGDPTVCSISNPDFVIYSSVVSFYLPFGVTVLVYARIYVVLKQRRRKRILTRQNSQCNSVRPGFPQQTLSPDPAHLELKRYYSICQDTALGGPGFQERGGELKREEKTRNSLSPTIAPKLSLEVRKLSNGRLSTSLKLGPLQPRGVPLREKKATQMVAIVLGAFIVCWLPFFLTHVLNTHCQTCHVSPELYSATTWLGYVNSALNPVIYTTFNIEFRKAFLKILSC
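Cells expressing the human receptor were seeded at 1500 cells/well, incubated overnight at 37 degrees C in 5% CO2, then exposed to library compounds with dopamine controls for 90 minutes at 37 degrees C before luminescent detection.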
TDP1 cell noCPT = qHTS for Inhibitors of human tyrosyl-DNA phosphodiesterase 1 (TDP1): qHTS in cells in absence of CPT; AID 686978, 2013; DT40 Tdp1-/- hTDP1 cells, no CPT, ATP luminescence, 48 h; Potency, µM (top dose mostly 46.2 µM), inactives show at the highest dose activity change, negative = growth inhibition, actives largely listed as inhibitors; hit rate 15% among 420,000; note: potency is the fitted concentration of half-maximal effect; % is set by controls: 0 for no effect and ±100 for the full control effect; nearly all actives have a fitted effect of over 55% in size
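Readout: luminescence from CellTiter-Glo after 30 min in the dark at RT. Cells: DT40 Tdp1-/- with stable hTDP1, 400/well. Exposure: compounds alone, ≥48 hr, 37 °C.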
DT40 TDP1 CPT = DT40-hTDP1 cell growth loss with CPT. chicken DT40 Tdp1-/-;hTDP1 cells + 20 nM CPT, ATP luminescence, 48 h. Potency, µM (doses to about 46.2 µM), without a hit: at the highest dose activity change, negative = growth inhibition, most hits filed as inhibitors. hit rate 12% among 420,000. AID 686979; note: potency is the fitted concentration of half-maximal effect; % is set by controls: 0 for no effect and ±100 for the full control effect; nearly all actives have a fitted effect of over 55% in size
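Chicken DT40 Tdp1-/- cells complemented with human TDP1, 400 cells/well, exposed to compounds plus 20 nM camptothecin for at least 48 h at 37 C; viability read as ATP content by CellTiter-Glo luminescence.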
ClpP mod = qHTS Assay for Activators of ClpP; ATP-dependent Clp protease proteolytic subunit (Bacillus subtilis (strain 168)), P80244; purified B. subtilis ClpP, FRET peptide cleavage, 20 min; Potency, µM (top dose mostly 57.5 µM), for inactives: at the highest dose activity change, negative = active; hit rate 1.9% among 340,000; active = well fitted falling curve with a large enough effect; inconclusive = small, poorly fitted or top-dose-only effect; inactive = no such curve, though single readings can be large or run the other way; note: potency is the fitted concentration of half-maximal effect; the source files actives as falling curves though it sought activators and does not explain the sign; nearly all actives have a fitted effect of over 65% in size
Target sequence (P80244 whole entry, looked up): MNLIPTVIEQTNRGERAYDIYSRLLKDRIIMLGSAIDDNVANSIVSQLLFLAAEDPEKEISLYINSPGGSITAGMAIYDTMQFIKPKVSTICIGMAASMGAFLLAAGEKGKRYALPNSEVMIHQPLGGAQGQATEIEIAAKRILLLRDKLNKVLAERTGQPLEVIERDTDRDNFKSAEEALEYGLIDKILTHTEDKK
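ClpP 10 microg/mL final, pH 8 Tris/KCl buffer with BSA, glycerol, Tween-20; compound pinned in; FRET-FV substrate; RT 20 min; Ex320/Em430; ΔFRET vs ADEP 5.8 microM, DMSO, no enzyme.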
D3 ag = agonists of human D3 dopamine receptor; D3R DiscoveRx beta-arrestin cells, luminescence, 90 min; max activation, %; hit rate 0.58% among 410,000; AID 652048; in the data active = max activation above about 30%; note: 0% is about no effect
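Cells at 1500/well, incubated overnight, then treated with pinned compounds (dopamine as control) for 90 min at 37 degrees C. DiscoveRx reagent added for 30 - 60 minutes at room temperature; luminescence read.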
IL-1B inflam inh = inflammasome signaling inhibition, IL-1 beta readout | THP-1 LPS/ATP IL-1B secretion, AlphaLISA, 16 h; stronger effect = lower value | activity change, % at 57.5 µM | hit rate 4.7% among 360,000; in the data active = activity change below about -50%; inconclusive = mostly about -30% to -49%; note: % is set by controls: 0 for no effect and ±100 for the full control effect
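Secreted IL-1B measured by AlphaLISA bead assay after 16 h compound exposure of THP-1 cells; compounds (final up to 57.5 uM) added 1 h before LPS (250 ng/mL) and ATP (1.25 mM) stimulation; lower signal means less secretion.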
Starred values were filed as active, the others as inactive; ? = inconclusive; · = not tested or not shown. An excerpt weighted towards active compounds, which were near 21% of everything screened. Unless noted, calls come from the whole dose curve; as a rule, active = well fitted inhibition curve with a large enough effect; inconclusive = small, poorly fitted or top-dose-only effect; inactive = flat fitted curve, though single readings scatter.

SMILES	D3 antag	TDP1 cell noCPT	DT40 TDP1 CPT	ClpP mod	D3 ag	IL-1B inflam inh
Brc1ccc2nc(C3CCCCC3)c(Cc3ccsc3)n2c1	20	16µM*	21µM*	-3%	3	0
CC(C)=CCC/C(C)=C/CC/C(C)=C/CC/C=C(\C)CC/C=C(\C)CCC=C(C)C	·	-25%	-3%	·	10	·
COc1cc(/C=C(\C#N)c2nc3ccc(C)cc3[nH]2)c([N+](=O)[O-])cc1OC	-52*	?	-28%	-1%	-3	-89*
COC(=O)C1=C(C)N(Cc2ccccc2)C(=O)N[C@H]1c1ccco1	-22	1%	-11%	-1%	6	23
COc1ccc(C(C)(O)c2nc(-c3ccc4ccccc4c3)cs2)cc1 (stereo not drawn)	0	?	?	-6%	-6	6
Cc1ccc(NC(=O)CSCC(=O)N(C)CC(=O)Nc2cccc(F)c2)cc1	-1	-22%	12%	-1%	2	8
CCOC(=O)N1CCC2(CC1)NC(=O)c1ccccc1N2	-17	?	-17%	4%	-4	7
COc1cccc(C(=O)Nc2ccc3[nH]ncc3c2)c1	28	-29%	-5%	·	1	-57*
CC(=O)c1cccc(-n2c(=O)c3c4c(sc3n(Cc3cccc(C)c3)c2=O)CN(C(C)=O)CC4)c1	·	15µM*	16µM*	-6%	-3	·
CC(=O)N1CCc2c(sc3c2c(=O)n(-c2ccccc2)c(=O)n3CC(=O)c2ccccc2)C1	·	-29%	25%	-2%	-8	·
Cc1cccc(C)c1NC(=O)COC(=O)c1cccc2c1C(=O)c1ccccc1C2=O	15	8.2µM*	12µM*	-1%	1	-6
COc1ccccc1/C=C/c1nc(C#N)c(N(C)C)o1	-11	16µM*	?	5%	0	-8
COc1ccccc1CN1C(=NC(=O)CCC2CCCC2)SC2CS(=O)(=O)CC21 (stereo not drawn)	1	-14%	?	-1%	8	6
COc1ccc(OC)c(CNc2ccc3c(c2)CCC3)c1	-4	16µM*	?	·	10	-27
COc1ccc(CNC(=O)Cc2c(C)c3cc4c(C)coc4cc3oc2=O)cc1OC	·	-9%	-2%	36%	13	·
CN(Cc1ccco1)c1ncnc2ccc(-c3ccoc3)cc12	·	?	18µM*	·	·	·
C#CCNC(=O)c1cc2c(Br)ccc(Br)c2nc1N	-18	-19%	-2%	-11%	-7	0
O=C(CSc1nc(-c2cccs2)nc2cc(=O)[nH]n12)Nc1ccccc1	·	0%	2%	1%	5	·
COc1ccc(C(=O)NC(=S)Nc2cc3oc4ccccc4c3cc2OC)cc1	35	?	-25%	·	31*	21
COC(=O)C1=C(C)N(Cc2ccccc2)C(=S)N[C@H]1c1cccc(F)c1	50	-16%	?	-1%	16	-6
O=C(CCCN1CCC(c2ccccc2)C1)c1ccc2c(c1)OCCO2 (stereo not drawn)	-82*	-24%	?	-11%	-33	?
COc1ccc2[nH]cc(CCNC(=O)C3CCCCC3)c2c1	3	?	-3%	·	2	-13
COc1ccccc1CNC(=O)N1CCN(c2ccccc2Cl)CC1	14	?	-30%	·	10	-15
CCc1nc(SC)ncc1C(=O)N1CCN(c2cc(Cl)ccc2C)CC1	·	21µM*	?	-3%	-9	·
COc1cccc(-c2sc3ccc(OC)cc3c2-c2ccc(C(N)=O)cc2)c1	3	-23%	?	?	4	-25
SMILES	D3 antag	TDP1 cell noCPT	DT40 TDP1 CPT	ClpP mod	D3 ag	IL-1B inflam inh
CCc1cccc(NC(=S)N2CCC(c3ccccc3)C2)c1 (stereo not drawn)	-6	?	?	·	-17	-1
CCCn1c(C)cc(/C=C(\C#N)C(=O)O)c1C	-2	10%	8%	-4%	2	-10
COc1ccc2c(c1)sc1nc(-c3ccccc3)cn12	0	0.92µM*	0.52µM*	0%	-5	?
Cc1ccc(S(=O)(=O)Cc2ccc(C(=O)N3CCCCCC3)o2)cc1	0	-27%	?	0%	-7	-14
Cc1csc2nc(COC(=O)c3ccc(NC(=O)c4ccccc4Br)cc3)cc(=O)n12	·	18µM*	21µM*	-1%	-4	·
Cc1ccc(CCNC(=O)c2cc3sccc3n2Cc2ccc(F)cc2)cc1	·	?	-20%	?	-19	·
O=C(NCC(c1cccs1)N1CCOCC1)c1cc(F)cc(F)c1 (stereo not drawn)	-6	15µM*	21µM*	-3%	-5	21
CCOC(=O)c1cc2c(=O)n3ccccc3nc2n(Cc2ccco2)c1=NC(=O)c1cc(C)cc(C)c1	·	1.2µM*	1.3µM*	4%	1	·
COc1ccc2cc(C#CC3=CC(=O)C[C@H](c4ccc(F)cc4)C3)ccc2c1	9	?	?	-5%	-1	-76*
O=C(NCc1ccccc1Cl)[C@H]1CCCN1C(=O)[C@H]1CCCN1C(=O)c1cccs1	-1	-6%	-15%	-1%	3	-8
CCOC(=O)C1=C(COC(=O)CNS(=O)(=O)c2c(F)cc(F)cc2Br)NC(=O)NC1C (stereo not drawn)	11	11%	0%	2%	-14	15
Cc1cc(N2CCN(C)CC2)nc2ccc(NC(=S)N3CCN(c4ccc(Cl)cc4)CC3)cc12	-25	?	9.2µM*	·	-20	38
Cc1ccc(NC(=O)/C(C#N)=C/c2cn(CC(=O)NCc3ccco3)c3ccccc23)cc1C	2	1%	5%	0%	1	-12
COc1cccc(NC(=O)Cn2c(=O)n(CCCCC(=O)NCCc3ccccc3)c(=O)c3ccccc32)c1	·	?	?	-6%	-8	·
CCCCc1c(-c2ccccc2)ncn1CCc1ccccc1OC	54	16µM*	?	1%	6	?
COc1cc(OC)cc(C(=O)N/N=C/c2ccc(OC)c(COc3ccc4ccccc4c3)c2)c1	-11	6.5µM*	4.1µM*	-25%	-8	39
Cc1ccc(S(=O)(=O)N2CCN(S(C)(=O)=O)C2)cc1	49	-4%	-10%	1%	18	7
COc1ccc(C(=O)Nc2ccc(C(=O)OCc3cc(=O)n4nc(C5CC5)sc4n3)cc2)cc1	·	0%	-19%	-27%	2	·
COc1cc(C(=O)N/N=C/c2ccsc2C)cc(OC)c1OC	-53*	0.65µM*	1.2µM*	0%	-12	56
